# The campaign covered roughly 87,000 compounds. About 360 (0.41%) were called active. Cut-off read from the data, not from the text of the source: active = cytotoxicity above about 50%; inactive = the rest. For the sample, actives were picked, then their nearest neighbours and some compounds at random.
# Experiment: cytotoxicity in HT1080 fibrosarcoma cells, cell-based, fluorescence readout (AID 620);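 note: cells exposed to compound overnight then 4 h with Alamar Blue; 0% = vehicle DMSO and 100% = killing control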
# Conditions: HT1080 viability, at 10 µM, stronger effect = higher value
row,Compound,cytotoxicity
1,O=C(Cc1ccc(Br)cc1)OCC(=O)c1ccc2c(c1)OCCO2,-6.8% (inactive)
2,CCCCOc1ccc(C(=O)N2CC(C)OC(C)C2)cc1 (configuration not stated),-6.4% (inactive)
3,N#Cc1ccccc1Cn1c(=O)n(C2CCCC2)c(=O)c2ccccc21,4.1% (inactive)
4,COc1cccc(-c2nnc3n2N=C(c2cc(OC)ccc2OC)CS3)c1,5.5% (inactive)
5,COc1ccccc1NC(=O)c1oc2ccccc2c1NC(=O)c1ccco1,0.3% (inactive)
6,O=C(O)c1n[nH]c2c1CCCC2,-12.7% (inactive)
7,Fc1ccc(Br)cc1C1C=C(c2ccc(Br)s2)Nc2ncnn21 (configuration not stated),62.6% (active)
8,O=C(c1cccs1)N(Cc1ccco1)Cc1cc2ccccc2[nH]c1=O,-4.8% (inactive)
9,COc1ccc(OC)c(C2=Nn3c(nnc3-c3cc(OC)c(OC)c(OC)c3)SC2)c1,64.1% (active)
10,Cc1nnc(Sc2nc(Sc3nnc(C)s3)nc(N3CCN(C)CC3)n2)s1,59.7% (active)
11,CC(C(=O)Oc1ccc2c(c1)OCO2)N1C(=O)c2ccccc2C1=O (configuration not stated),3.4% (inactive)
12,COc1ccc(NC(=O)/C(Cl)=C(/Cl)S(=O)Cc2ccccc2)cn1 (configuration not stated),95.5% (active)
13,COc1ccc(-n2nnnc2SCC(=O)NCCc2ccc(OC)c(OC)c2)cc1,-21.1% (inactive)
14,COCCOC(=O)c1[nH]c2c(c1C)C(=O)CC(c1ccc(F)cc1)C2 (configuration not stated),-9% (inactive)
15,O=C1c2ccccc2OC2(C=Cc3ccccc3O2)N1Cc1ccccc1 (configuration not stated),15.6% (inactive)
16,Cc1ccc2[nH]c(=O)c(-c3nc4cc(C)ccn4c3NCc3ccco3)cc2c1,-1.5% (inactive)
17,CC(=O)Nc1ccc2c(c1)nc(CN1CCCC1)n2C,-8.7% (inactive)
18,COc1ccc(Br)cc1CN1CCCC(C(=O)N2CCCCCC2)C1 (configuration not stated),1.9% (inactive)
19,COc1ccc(C)cc1NC(=O)CNC(=O)Cn1ccc2ccccc2c1=O,7.1% (inactive)
20,O=C(CN1C(=O)NC(Cc2ccccc2)C1=O)Nc1ccccc1 (configuration not stated),-3.1% (inactive)
21,COc1ccc(-n2c3c(cc(C(=O)Nc4ccc(C)cc4)c2=O)C(=O)CCC3)cc1,14.6% (inactive)

row,Compound,cytotoxicity
1,CCn1c(SCC(=O)c2cc(C)n(C)c2C)nnc1-c1ccccc1,15.3% (inactive)
2,O=C(C1CCCN1S(=O)(=O)c1ccc(Cl)c(Cl)c1)N1CCCCC1 (configuration not stated),-5% (inactive)
3,COc1ccc(C)c(S(=O)(=O)Nc2ccc(OCC(=O)O)cc2)c1,-3.4% (inactive)
4,COc1cccc(Oc2cn[nH]c2-c2ccc(OC)cc2O)c1,19.1% (inactive)
5,CC(C)NC(=O)c1ccccc1-c1nc(-c2ccccc2Cl)no1,50.9% (active)
6,CCCOC(=O)c1[nH]c2c(c1C)C(=O)CC(c1cccs1)C2 (configuration not stated),66.7% (active)
7,CN(C)/C=C(\C(=O)c1ccc(Cl)cc1)c1nnnn1-c1ccc(Cl)cc1,5.8% (inactive)
8,C(=C\c1ccccc1)/CSc1nnc(-c2ccncc2)n1Cc1ccco1,-2.1% (inactive)
9,CCOc1ccc(C(=O)Cc2ccc3oc(C(=O)O)cc3c2)c(O)c1,-8.8% (inactive)
10,CCN1CCN(Cc2nc3c(c(=O)[nH]c(=O)n3C)n2Cc2ccccc2Cl)CC1,4.2% (inactive)
11,O=C(Nc1ccccc1)N1CCCC2CCCCC21 (configuration not stated),6.5% (inactive)
12,CCSc1nnc(-c2ccc(S(=O)(=O)N3CCOCC3)cc2)n1CC1CCCO1 (configuration not stated),-1.1% (inactive)
13,CCOc1ccc(C2=Nn3c(nnc3-c3ccccc3OC)SC2)cc1,62.9% (active)
14,CCn1ncc(Br)c1C(=O)Nc1ccc(C(=O)OC(C)C)cc1,-9.8% (inactive)
15,COc1ccc(CCNc2nnc(Sc3nnnn3-c3ccccc3)s2)cc1OC,57.2% (active)
16,Cn1c(=O)c2c(nc(NCCc3ccccc3)n2Cc2ccc(F)cc2)n(C)c1=O,0.4% (inactive)
17,COc1ccc(Oc2cn[nH]c2-c2ccc(O)cc2O)cc1,19% (inactive)
18,CCNc1nc(NCC)nc(N2CC(=O)N(CC(=O)OCC)C2=N)n1,4.9% (inactive)
19,CN(C)c1ccc(-c2nn3c(-c4ccncc4)nnc3s2)cc1,0.5% (inactive)
20,CCN1CC=C2C(C#N)=C(N)C(C#N)(C#N)[C@H](c3ccoc3)[C@H]2C1,-2.2% (inactive)
21,COc1cc(CC(=O)Oc2ccc3c(c2)OCO3)cc(OC)c1OC,2.2% (inactive)

row,Compound,cytotoxicity
1,CN(C)S(=O)(=O)c1ccc(S(=O)(=O)N(CC(=O)Nc2ccccc2)Cc2ccco2)cc1,4.9% (inactive)
2,COc1ccc(OC)c(Nc2nc(N)nc(-c3cc4ccccc4o3)n2)c1,4.8% (inactive)
3,CCOC(=O)CS(=O)(=O)c1ccccc1,-4.5% (inactive)
4,CCOCC(=O)Nc1nnc(COc2ccc(Cl)cc2)s1,17.8% (inactive)
5,Cc1cc(C)nc(N2CCN(c3nc(C)nc4c3oc3ccccc34)CC2)n1,-3.6% (inactive)
6,COC(=O)c1ccccc1NC(=O)Cn1c(-c2nonc2N)nc2ccccc21,32% (inactive)
7,CCn1ncc(C2=NOC(C(=O)NCc3ccc(Cl)cc3)C2)c1C (configuration not stated),71.2% (active)
8,Cc1nn(Cc2ccc(F)cc2)c(C)c1NC(=O)c1cnn2c1NC(c1cccs1)CC2C(F)(F)F (configuration not stated),11% (inactive)
9,CCC1Oc2ccccc2N(CC(=O)NCCCN2CCOCC2)C1=O (configuration not stated),-2.1% (inactive)
10,O=c1[nH]c2ccccc2nc1N1CCOCC1,-5% (inactive)
11,CCn1c(-c2ccco2)nc2ccccc21,6.1% (inactive)
12,COc1ccc(C(=O)c2ccc(Cl)cc2)c2ccccc12,-14.8% (inactive)
13,CC1=CC(C)(C)N(S(=O)(=O)c2ccc(F)cc2)c2ccccc21,34.7% (inactive)
14,CCOc1cc(C(=O)N2CCc3cc(OC)c(OC)cc3C2)ccc1OC(F)F,59.3% (active)
15,COc1ccc(NS(=O)(=O)Cc2ccccc2Cl)cn1,14.8% (inactive)
16,Cc1ccc(C2NC(=O)c3ccccc3N2)s1 (configuration not stated),57.7% (active)
17,Cc1ccc2nc3sc(C(=O)N4CCOCC4)c(N)c3cc2c1,55.8% (active)
18,CC1Cc2ccccc2N1S(=O)(=O)c1ccc2c(c1)n(C)c(=O)c(=O)n2C (configuration not stated),-1.8% (inactive)
19,CCOc1ccccc1OCCCC(=O)Nc1ccc(OC)nc1,2.4% (inactive)
20,CCOC(=O)c1c(C)oc2c(F)c(F)c(F)c(F)c2c1=O,96.5% (active)

# From PubChem BioAssay AID620 (Sanford-Burnham Center for Chemical Genomics, 2007)
